Screening data as filed in PubChem BioAssay.
Shiga toxin inh – A qHTS for Small Molecule Inhibitors of Shiga Toxin; Vero cells, Shiga toxin protein synthesis inhibition reporter; inhibition, % at 38.7 µM; 290,000 tested, 9.2% active; AID 2315, 2010; in the data active means inhibition mostly above about 28%, no sharp cut-off; inactive means mostly below about 43%; further: 0% is about no effect
HCV inh – qHTS Assay for Inhibitors of Hepatitis C Virus (HCV); Huh7.5.1 HCVcc-Cre infection, luciferase reporter, 44 h; 340,000 tested, 3.4% active; Potency, µM (titrated, usually from 41.8 µM), inactives show at the highest dose activity change, negative = inhibition, actives largely listed as inhibitors; active means well fitted inhibition curve with a large enough effect; inconclusive means small, poorly fitted or top-dose-only effect, or another doubt; inactive means no such curve, though single readings can be large or run the other way; further: potency means the concentration at half of the fitted maximal effect; on the % scale 0 is the no-effect control and ±100 the full control effect
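After 44 h co-culture of compound, cells and HCVcc-Cre (~0.5 moi), substrate is added for 15 min at room temperature and luciferase measured over 15 sec. Cells were seeded at 1,000/well and pre-cultured 4 h.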
FMDV inh – High Throughput Screening for Foot and Mouth Disease Virus Antivirals | FMDV antiviral cell-based qHTS | Potency, µM (series often up to 57.9 µM), for inactives: top-dose activity change, negative = inhibition, hits mostly inhibitors | 410,000 tested, 1.2% active; calls by dose curve; tested in HEK293T cells; further: read-out not given here; potency means the concentration at half of the fitted maximal effect; on the % scale 0 is the no-effect control and ±100 the full control effect; nearly all actives have a fitted effect of over 45% in size
LASV entry inh – qHTS for Inhibitors of binding or entry into cells for Lassa Virus; Lassa virus pseudotype entry inhibition, cell reporter; Potency, µM (highest dose often 37.9 µM), inactives show at the top dose activity change, negative = inhibition, most hits filed as inhibitors; 300,000 tested, 1.2% active; calls by dose curve; tested in HEK293 cells; further: potency means the concentration at half of the fitted maximal effect; on the % scale 0 is the no-effect control and ±100 the full control effect; nearly all actives have a fitted effect of over 50% in size
CHX counter – Cycloheximide Counterscreen for Small Molecule Inhibitors of Shiga Toxin. max response, %. 300,000 tested, 12% active. cell reporter, cycloheximide protein synthesis inhibition counterscreen. AID 2314, 2010; in the data active means max response mostly above about 13%, no sharp cut-off; inactive means mostly below about 14%; further: read at 38.3 µM for the half of the compounds with a filed dose; 0% is about no effect
MARV entry inh – qHTS for inhibitors of binding or entry into cells for Marburg Virus; Potency, µM (series often up to 37.8 µM), without a hit: at the highest dose activity change, negative = inhibition, hits mostly inhibitors; AID 540276, 2011; Marburg virus pseudotyped entry inhibition, cell reporter; 300,000 tested, 1.8% active; calls by dose curve; tested in HEK293 cells; further: potency means the concentration at half of the fitted maximal effect; on the % scale 0 is the no-effect control and ±100 the full control effect
The depositor's hits bear a star; [ ] = dose if it differs, or a comment. Most compounds without a hit are left out; they make up all but 13% or so of the library.

For OCCCNc1nc(-c2ccc(Cl)cc2)nnc1-c1ccccc1 the results were Shiga toxin inh 22, HCV inh -16%, FMDV inh 0%, LASV entry inh 4%, CHX counter 20* and MARV entry inh inconclusive.
For Cc1ccc(NC(=O)c2ccn(C)n2)c(Br)c1 the results were Shiga toxin inh 163*, HCV inh inconclusive, FMDV inh 3%, LASV entry inh inconclusive, CHX counter 81* and MARV entry inh inconclusive.
Screening COc1ccc(NC(=O)N2CC[C@@]3(CCCN(C(=O)c4c(C)noc4C)C3)C2)cc1 returned FMDV inh -7%.
`Cc1cc(C)c(NC(=O)Cn2nnc(C(=O)NCCc3ccccc3)c2N)c(C)c1` gave Shiga toxin inh -3, HCV inh 23%, FMDV inh 2%, LASV entry inh -1%, CHX counter -4 and MARV entry inh 12%[46.1 µM].
Screening Cc1nn(-c2ccccc2)c(NC(=O)C(C)C)c(-c2ccccc2)c1=O returned Shiga toxin inh -16, HCV inh 25%, FMDV inh 6%, LASV entry inh 16%, CHX counter -4 and MARV entry inh 4%.
`O=C(NCc1ccco1)Nc1ccc2nsnc2c1` gave Shiga toxin inh 42, HCV inh inconclusive, FMDV inh 52%, LASV entry inh inconclusive, CHX counter 30* and MARV entry inh inconclusive.
For CCC(=O)c1cn([C@H](CCC(OC)OC)CC(=O)OC(C)(C)C)cc1CC the results were HCV inh -1% and FMDV inh -24%.
`Nc1nnc(-c2cccc([N+](=O)[O-])c2)o1` gave Shiga toxin inh 23, HCV inh -5%, FMDV inh -11%, LASV entry inh 16%[46.1 µM], CHX counter 2 and MARV entry inh 18%[46.1 µM].
For Cc1c(C(=O)Nc2ccc(F)cc2)sc2nc[nH]c(=O)c12 the results were FMDV inh 23% and LASV entry inh -21%[46.1 µM].
`Cc1nc(Nc2cccc(F)c2)c2oc3ccccc3c2n1` gave Shiga toxin inh 97*, HCV inh inconclusive, FMDV inh -7%, LASV entry inh -13%[46.1 µM], CHX counter 28* and MARV entry inh -29%[46.1 µM].
Cc1nn(-c2ccccc2)c2c1C(c1cccs1)C(C#N)=C(N)O2 (stereo unspecified) was read as Shiga toxin inh -3, HCV inh 22%, FMDV inh -15%, LASV entry inh 22%, CHX counter 9 and MARV entry inh 9%[46.1 µM].
For CN(C)CCOC1c2ccccc2CCc2ccc3ccccc3c21 (stereo unspecified) the results were HCV inh inconclusive, FMDV inh inconclusive, LASV entry inh inconclusive and MARV entry inh 5µM*.
For c1ccc2cc(-c3csnn3)ccc2c1 the results were Shiga toxin inh 108*, HCV inh -7%, FMDV inh 3%, LASV entry inh 17%, CHX counter 32* and MARV entry inh 16%[46.1 µM].
For CN(C)CCNC(=S)Nc1ccccc1Cl the results were Shiga toxin inh -5, HCV inh 8%, FMDV inh 7%, LASV entry inh 19%, CHX counter -5 and MARV entry inh -13%.
For CCOC(=O)c1ccc(CSc2nncn2N)o1 the results were Shiga toxin inh -14, HCV inh 8%, FMDV inh 0%, LASV entry inh inconclusive, CHX counter 2 and MARV entry inh inconclusive.
For O=C(NCc1ccccc1)C(=O)Nc1nc(C23CC4CC(CC(C4)C2)C3)cs1 the results were Shiga toxin inh -3, HCV inh inconclusive, FMDV inh inconclusive, LASV entry inh -1%, CHX counter -2 and MARV entry inh 4%.
Screening COc1ccccc1CNC(=O)C(=O)NCC(c1cccs1)S(=O)(=O)c1ccccc1 (stereo unspecified) returned FMDV inh inconclusive and LASV entry inh 2%[46.1 µM].
`C[N+](C)(C)CC/C=C1/c2ccccc2CSc2ccccc21` gave Shiga toxin inh 14, HCV inh -16%, FMDV inh -5%, LASV entry inh 23%, CHX counter -2 and MARV entry inh 3%.
For COc1ccc(-c2csc(NC(=O)C3CCN(c4ncnc5sc(C)c(C)c45)CC3)n2)cc1OC the results were HCV inh 2.5µM*, FMDV inh 8.9µM*, LASV entry inh 2µM* and MARV entry inh 4µM*.
CCCOc1ccc(/C(O)=C2/C(=O)C(=O)N(CCN(C)C)C2c2ccco2)cc1 (stereo unspecified) was read as Shiga toxin inh 74*, HCV inh 2%, FMDV inh 0%, LASV entry inh -8%, CHX counter 37* and MARV entry inh 6%.
`COc1ccccc1N1CCN(/N=C/c2ccc(Cl)c([N+](=O)[O-])c2)CC1` gave Shiga toxin inh 43*, HCV inh -16%, FMDV inh 27% and CHX counter 55*.
N/C(=N\OC(=O)c1ccc2c(c1)OCO2)c1ccncc1 was read as Shiga toxin inh 44, HCV inh 5%, FMDV inh 18% and CHX counter 35*.
For Cc1ccccc1-c1nc2ccccc2[nH]1 the results were Shiga toxin inh 95*, HCV inh -8%, FMDV inh 51%, LASV entry inh -4%, CHX counter 46* and MARV entry inh inconclusive.
COc1ccc(-n2c(=S)[nH]c3cc(C(=O)NCCCN4CCOCC4)ccc3c2=O)cc1 was read as Shiga toxin inh -17, HCV inh 14%, FMDV inh 1%, LASV entry inh 10%[46.1 µM], CHX counter -3 and MARV entry inh -1%[46.1 µM].
Screening CCn1cc(C(=O)NCc2ccc(C)cc2)c(=O)c2cc(S(=O)(=O)N(C)C)ccc21 returned Shiga toxin inh -8, HCV inh -2%, FMDV inh -5% and CHX counter 4.
`Cc1ccc(NC(=O)CO/N=C/c2ccc(N(C)C)cc2)cc1` gave Shiga toxin inh -10, HCV inh -14%, FMDV inh 0%, LASV entry inh -6%, CHX counter 10 and MARV entry inh inconclusive.
Screening COC(=O)CC(=O)O[C@H]1C=C[C@@H](NC(=O)OC(C)(C)C)C1 returned HCV inh 32µM* and FMDV inh -7%.
COc1ccccc1-c1cc(C(=O)NCc2cccs2)no1 was read as Shiga toxin inh 28, HCV inh -9%, FMDV inh 36%, LASV entry inh -2%, CHX counter 12 and MARV entry inh 2%.
